# MOR-DOR inv ag-1 – inverse agonists of MOR-DOR heterodimerization, primary screen, cell-based, luminescence. Mu-type opioid receptor (Homo sapiens) + Delta-type opioid receptor (Homo sapiens), …. cell-based MOR-DOR heterodimer luminescence, inverse agonism. inhibition, % at 9.3 µM. hit rate 0.21% among 340,000; in the data active = inhibition above about 22%, passing the limit was not always enough
# HTR2A ag – mouse Htr2a agonists via beta-arrestin recruitment, primary screen, cell-based, luminescence | CHO-K1 mHTR2A beta-arrestin complementation; percent of 30 µM serotonin response | activation, % at 7.6 µM | hit rate 0.66% among 360,000 | AID 624169, 2012;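 active = activation above a run cutoff, the mean activation of all tested compounds plus 3 SD, cut at about 14% in these data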
# Target sequence (P35363 whole entry, looked up): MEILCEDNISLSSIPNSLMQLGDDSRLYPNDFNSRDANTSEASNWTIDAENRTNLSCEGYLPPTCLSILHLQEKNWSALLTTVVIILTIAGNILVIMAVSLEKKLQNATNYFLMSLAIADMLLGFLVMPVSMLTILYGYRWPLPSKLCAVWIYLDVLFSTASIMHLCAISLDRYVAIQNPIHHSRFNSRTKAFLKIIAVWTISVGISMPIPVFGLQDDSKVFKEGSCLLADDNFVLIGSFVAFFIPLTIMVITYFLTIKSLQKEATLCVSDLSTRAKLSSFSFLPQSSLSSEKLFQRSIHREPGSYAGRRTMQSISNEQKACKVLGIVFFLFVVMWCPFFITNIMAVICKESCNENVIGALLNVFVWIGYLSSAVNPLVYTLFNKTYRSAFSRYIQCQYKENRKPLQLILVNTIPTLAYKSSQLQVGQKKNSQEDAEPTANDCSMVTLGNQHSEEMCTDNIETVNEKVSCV
# HTR5A ag – HTR5A agonists in luminescence cell assay, primary screen, counter-screen for OPRM1-OPRD1 heterodimer agonist project, full-deck HTS; AID 504692, 2011; activation, % at 9.3 µM; cell-based; 5-hydroxytryptamine receptor 5A (Homo sapiens), P47898; hit rate 0.61% among 340,000; in the data active = activation mostly above about 9.5%, no sharp cut-off; inactive = mostly below about 7.6%
# HTR5A inv ctr – HTR5A inverse agonists in luminescence cell assay, primary screen, counter-screen for OPRM1-OPRD1 heterodimer inverse agonist project, full-deck HTS; HTR5A cell line, inverse agonism; inhibition, % at 9.3 µM; hit rate 0.083% among 340,000; 5-hydroxytryptamine receptor 5A (Homo sapiens), P47898; in the data active = inhibition mostly above about 23%, no sharp cut-off; inactive = mostly below about 18%
# MOR-DOR ag – agonists of OPRM1-OPRD1 heterodimerization, primary screen, cell-based, luminescence; Mu-type opioid receptor (Homo sapiens) + Delta-type opioid receptor (Homo sapiens), …; cells; activation, % at 9.3 µM; hit rate 0.3% among 340,000; AID 504326, 2011; in the data active = activation above about 18%
# MOR-DOR inv ag-2 – inverse agonists of MOR-DOR heterodimerization, counter-screen for HTR5A inverse agonist project, cell-based, luminescence; 190 tested, under 10 active; U2OS counter-screen cells, complementation luminescence; shares compounds with HTR5A inv ctr; inhibition, % at 9.3 µM
# HTR5A inv conf – HTR5A inverse agonists, retest of hits, confirmation, cell-based, luminescence; inhibition, % at 9.3 µM; HTR5A-expressing cells, inverse agonism; 190 tested, under 10 active; shares compounds with HTR5A inv ctr; AID 504916, 2011
# A number is an active result; . = inactive; / = no result shown. Compounds with a hit are over-represented: about 1.6% of the library has one in this group of screens. Unless noted, no rule for the calls is given here.
SMILES,MOR-DOR inv ag-1,HTR2A ag,HTR5A ag,HTR5A inv ctr,MOR-DOR ag,MOR-DOR inv ag-2,HTR5A inv conf
CC(Oc1ccc(Cl)cc1)C(=O)N(C)CC(=O)Nc1ccc(N2CCOCC2)cc1 (stereo not drawn),.,.,.,.,.,/,/
CCOc1ccc(NC(=S)NC(=O)c2c(Br)cnn2C)c([N+](=O)[O-])c1,.,.,.,36.2,.,.,.
COc1cc(/C=C2/SC(=S)N(CC3CCCO3)C2=O)ccc1O (stereo not drawn),.,.,.,44.4,.,.,.
O=C(NCc1nnc(SCC(=O)N2CCCC2)o1)c1ccccc1,.,.,.,45.5,.,.,.
COc1ccc(-n2c(-c3ccc(Cl)cc3)c[nH]c2=S)cc1,.,.,.,37.6,.,33.4,.
CC(NC(=O)Cn1cc([N+](=O)[O-])cn1)c1ccc(C(C)(C)C)cc1 (stereo not drawn),.,.,.,.,.,/,/
CC(=O)N1CCc2c(sc(NC(=O)c3ccc([N+](=O)[O-])o3)c2C#N)C1,.,.,.,32.3,.,.,.
COc1ccccc1N1CCN(C(=O)CSc2ncccc2-c2nc3ccccc3[nH]2)CC1,.,.,.,.,.,/,/
C/C(=N\Nc1cc(-c2ccccc2)nc(-c2ccccc2)n1)c1ccc(O)c(C)c1,.,.,.,48.8,.,.,.
Cc1cc2n(n1)C(c1ccc3c(c1)OCO3)Nc1c(C)cccc1-2 (stereo not drawn),.,.,.,32.8,.,.,.
CCCN1Cc2cccc(C(=O)NCc3ccccc3OC)c2C1=O,.,.,.,37.0,.,.,.
C=CC[n+]1c(-c2ccc(Cl)cc2Cl)csc1Nc1c(C)n(C)n(-c2ccccc2)c1=O,.,.,.,35.8,.,.,.
COc1cc(C(CCN2CCOCC2)c2c(OC)cc(OC)c3c(-c4ccccc4)cc(=O)oc23)cc(OC)c1OC (stereo not drawn),.,.,.,16.9,.,.,.
CCCOc1cccc(C(=O)N/N=C/c2ccoc2)c1,.,.,.,45.2,.,.,.
O=C(O)Cn1nnc(-c2ccccc2)c1COc1ccccc1,/,.,/,/,/,/,/
CN(C)/N=C/c1cc([N+](=O)[O-])ccc1O,.,.,.,28.1,.,.,.
COC(=O)Cc1csc(Nc2ccccc2)n1,.,.,.,.,.,/,/
COc1cccc(CNCc2ccccc2Br)c1OC,.,.,.,35.8,.,.,.
CCN(CC(=O)Nc1ccc2c(c1)OCCO2)C(=O)c1cc(Cl)nc2ccccc12,.,.,.,33.4,.,.,.
COc1cc([N+](=O)[O-])ccc1NC(=O)/C=C/C(=O)O,.,.,.,.,.,/,/
CN(C)C(=O)CCc1ccc2c3c([nH]c2c1)[C@]1(C)[C@@H](C(=O)N2CCCCC2)C[C@H](CC(=O)NCC24CC5CC(CC(C5)C2)C4)C(=O)N1CC3,.,.,.,.,.,/,/
CCCCN(C=O)c1c(CC)nc2c(OCc3cccc(Cl)c3)cccn12,/,.,/,/,/,/,/
CN(C)c1ccc(N=Nc2nc3ccccc3n2C)cc1,.,.,.,.,.,/,/
CN(C)CCN(Cc1ccccc1)S(=O)(=O)c1ccc2c(c1)n(C)c(=O)c(=O)n2C,.,.,.,.,.,/,/
CCN(CC)C(=O)CSc1nc2ccccc2c(=O)n1OC(C)C,.,.,.,37.8,.,.,.
SMILES,MOR-DOR inv ag-1,HTR2A ag,HTR5A ag,HTR5A inv ctr,MOR-DOR ag,MOR-DOR inv ag-2,HTR5A inv conf
COc1ccc(OC)c(S(=O)(=O)Nc2ccccc2C(=O)N2CCCCC2)c1,.,.,.,45.4,.,.,.
O=C(COc1ccccc1[N+](=O)[O-])Nc1ccc(NC(=O)c2cc3ccccc3o2)cc1,.,.,.,.,.,/,/
CN1CCN(c2ncnc3c2c(-c2ccccc2)cn3-c2ccc(F)cc2)CC1,.,.,.,39.1,.,.,.
O=C1C=CC(=C(c2ccc(O)cc2)c2ccc(O)cc2)C=C1,.,.,.,41.9,.,.,.
COc1cc(/C=C2\SC(=S)N(NC(=O)c3cccnc3)C2=O)ccc1O,.,.,.,22.1,.,.,.
Cc1ccc(S(C)(=O)=O)cc1C(=O)N1CC(C(N)=O)Oc2ccccc21 (stereo not drawn),.,.,.,.,.,/,/
COc1ccc(/C=C(/NC(=O)c2cccs2)C(=O)NCc2ccco2)cc1OC,.,.,.,43.5,.,.,.
CCOc1ccc(-n2ccn(CC(=O)NCCc3ccccc3)c(=O)c2=O)cc1,.,.,.,.,.,/,/
CN(N=Cc1ccc([N+](=O)[O-])cc1)c1ccccn1,/,.,/,/,/,/,/
Cc1nc2cc(NC(=O)Nc3ccc(N4CCOCC4)cc3)ccc2n1C,.,.,.,41.6,.,.,.
CC(S(=O)(=O)c1ccccc1)S(=O)(=O)c1ccccc1,/,.,/,/,/,/,/
Cc1no[n+]([O-])c1COc1cccc(/C=N/Nc2nncn2N)c1,.,.,.,.,.,/,/
COc1ccc(S(=O)(=O)N2CCOCC2)cc1NC(=O)CCCSc1ccccc1,/,.,/,/,/,/,/
COc1ccc(OCC(=O)NNC(=O)c2cc3ccccc3o2)cc1,.,.,.,39.0,.,.,.
Cc1ccc(NC(=O)CCC(=O)OCC(=O)c2ccc(Oc3ccc([N+](=O)[O-])cc3)cc2)c(C)c1,.,.,.,.,.,/,/
CC(C)Cn1c(-c2ccc(Br)cc2)c[nH]c1=S,.,.,.,81.2,.,.,.
CCOC(=O)c1c(N)n(C2CC(C)(C)NC(C)(C)C2)c2nc3ccccc3nc12,.,.,.,37.3,.,.,.
Cc1cc(Cl)ccc1NC(=O)c1ccc2c(c1)CCN2S(C)(=O)=O,.,.,.,.,.,/,/
C=C(CN(C)C)C(=O)c1cc(OC)c(OC)cc1OC,.,.,.,.,.,/,/
CCOC(=O)C1(CCOc2ccccc2)CCN(Cc2cccc(F)c2)CC1,.,.,.,.,.,/,/
Cn1ncc2c(=O)[nH]c(N)nc21,.,.,.,.,.,/,/
O=S(NCc1ccco1)C12CC3CC(CC(C3)C1)C2 (stereo not drawn),.,.,.,40.4,.,.,.
COc1ccc(-n2nnc3c(=O)n(Cc4ccccc4C)cnc32)cc1,.,.,.,.,.,/,/
CSc1ccc(NC(=O)NCc2ccccc2)cc1,.,.,.,31.3,.,.,.
NC(=NCc1ccccc1)C(N=Nc1ccccc1)C(=O)NCc1ccccc1 (stereo not drawn),.,.,.,29.5,.,.,.
O=C(C[n+]1ccccc1)N/N=C/c1cc(Br)cc(Br)c1O,.,.,.,41.0,.,.,.
Cc1ccc(-c2csc(NC(=O)CSc3ncn(-c4ccccc4)n3)n2)cc1,.,.,.,.,.,/,/
